Source: patent publication US20220289795, “EFFICIENT METHOD FOR PREPARING PPR PROTEIN AND USE OF THE SAME” (EditForce, Inc., published 2022)

Target: T1, v3.1_PPR13 (Artificial Sequence)
T1 chain: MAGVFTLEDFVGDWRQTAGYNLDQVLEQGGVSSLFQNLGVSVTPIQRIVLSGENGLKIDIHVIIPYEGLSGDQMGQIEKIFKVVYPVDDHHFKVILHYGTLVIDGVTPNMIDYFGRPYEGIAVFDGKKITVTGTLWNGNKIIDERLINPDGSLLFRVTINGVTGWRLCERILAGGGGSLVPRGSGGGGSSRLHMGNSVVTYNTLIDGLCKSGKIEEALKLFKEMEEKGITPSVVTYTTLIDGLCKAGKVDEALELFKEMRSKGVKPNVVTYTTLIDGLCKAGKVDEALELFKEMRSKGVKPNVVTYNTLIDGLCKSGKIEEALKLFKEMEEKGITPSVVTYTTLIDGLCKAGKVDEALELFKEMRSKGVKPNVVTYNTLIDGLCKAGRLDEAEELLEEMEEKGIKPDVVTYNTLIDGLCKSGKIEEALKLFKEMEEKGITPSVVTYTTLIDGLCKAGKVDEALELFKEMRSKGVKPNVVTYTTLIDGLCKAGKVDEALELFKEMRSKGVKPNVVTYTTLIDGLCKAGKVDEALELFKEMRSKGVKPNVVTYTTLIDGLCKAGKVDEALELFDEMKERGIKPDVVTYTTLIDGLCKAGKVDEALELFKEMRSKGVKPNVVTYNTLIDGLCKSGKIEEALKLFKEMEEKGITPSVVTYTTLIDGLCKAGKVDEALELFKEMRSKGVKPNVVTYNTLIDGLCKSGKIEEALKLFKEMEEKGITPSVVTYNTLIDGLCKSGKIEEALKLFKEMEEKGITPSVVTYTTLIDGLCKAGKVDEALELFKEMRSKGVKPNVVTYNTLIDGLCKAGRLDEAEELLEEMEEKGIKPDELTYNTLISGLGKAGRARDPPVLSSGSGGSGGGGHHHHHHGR
Assay: RPB-ELISA
Details: tags: N-terminal luciferase, C-terminal 6xHis; label: 5'-biotin; ssRNA
Procedure: RNA probes consisting of a designed 30-base sequence containing 18 bases of the target sequence and modified by biotinylation at the 5′ end (RNA_1, RNA_2, RNA_3, RNA_4, and RNA_5, SEQ ID NOS: 61 to 65) were synthesized (Grainer). To a streptavidin-coated plate (Thermo fisher), the 5′-end biotinylated RNA probes were added, reaction was allowed at room temperature for 30 minutes, and the plate was washed with a lysis buffer (20 mM Tris-HCl, pH 7.6, 150 mM NaCl, 5 mM MgCl₂, 0.5% NP-40, 1 mM DTT, 0.1% BSA). For background measurement, wells to which RNA was not added, but 100 μL of the lysis buffer, 1 μL of 100 mM DTT, and 1 μL of 40 unit/4 RNase inhibitor (Takara, 2313A) were added were also prepared. Then, 200 μL of a blocking buffer (20 mM Tris-HCl, pH 7.6, 150 mM NaCl, 5 mM MgCl₂, 0.5% NP-40, 1 mM DTT, 1% BSA) was added, and the plate surface was blocked at room temperature for 30 minutes. Then, 100 μL of E. coli lysate containing luciferase-fused PPR protein having a luminescence level of 1.5×10⁸ LU/μL was added to each well, and the binding reaction was allowed at room temperature for 30 minutes. The well was washed 5 times with 200 μL of a washing buffer (20 mM Tris-HCl, pH 7.6, 150 mM NaCl, 5 mM MgCl₂, 0.5% NP-40, 1 mM DTT). […] The background (luminescence signal value obtained with adding the PPR protein and without adding RNA) was subtracted from the luminescences of the samples to which a solution containing each RNA and PPR protein was added, and the obtained values were used as the binding powers between the PPR protein and RNA.
By using the V3.1 motif, PPR proteins for the same 23 kinds of target sequences were similarly prepared (SEQ ID NOS: 411 to 433 for the nucleotide sequences, and SEQ ID NOS: 434 to 456 for the amino acid sequences), and bindings of all the combinations were analyzed by using RPB-ELISA. The experimental method was the same as that used in Example 3.

**Q.** GGUUAGAGAUACAGUGUG was tested. Which binding signal did it give?
**A.** Its binding signal is 20.6 log2 luminescence.
